# Measurements: paper PMC12136788
# Where a chain is given by its changes, count along the chain named. Over roughly 5,800 sequences, “enrichment r” has its median near 0.68; the highest 2% begin near 11. Many of the other results were omitted from the sample, so the highest values are more common in it than they were.
# T1: UNK ZnF1-6 (called full-length) (human, UniProt Q9C0B0 30-357)
# T1 sequence: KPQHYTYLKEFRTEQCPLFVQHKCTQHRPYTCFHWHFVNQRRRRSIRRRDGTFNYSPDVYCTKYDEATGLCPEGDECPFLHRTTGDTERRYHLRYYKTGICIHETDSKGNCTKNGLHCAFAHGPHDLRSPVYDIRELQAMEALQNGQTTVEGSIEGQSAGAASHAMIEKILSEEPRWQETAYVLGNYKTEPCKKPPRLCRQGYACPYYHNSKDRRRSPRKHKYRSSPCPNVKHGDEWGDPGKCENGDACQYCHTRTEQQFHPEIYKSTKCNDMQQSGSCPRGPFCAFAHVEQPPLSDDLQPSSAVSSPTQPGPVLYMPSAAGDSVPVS
# B1: chr21:44851366:44851434:-|CDS_3pUTR|ENSG00000183255|msi1_unk|total|mutant (ssRNA)
# RNA: GGGAGUUCUACAGUCCGACGAUCAGGACAGUCCUCUCGUCUUGCAGACUGGUGACCUUCUAUUCCCUGUUCAUCUCUGUUUCCCGAUUCCGUCACUUGAAAUAAGAAAUCUUUGGGGUUUGGGCUUUUUUAUACUCUUCUCAGCAACAGAGGAUUGAGCAUCA
# B2: ENSG00000142192:stop:overlap|stop_codon|ENSG00000142192|stop_codon|NA|stop_codon (ssRNA)
# RNA: GGGAGUUCUACAGUCCGACGAUCAGAUGCAGCAGAACGGCUACGAAAAUCCAACCUACAAGUUCUUUGAGCAGAUGCAGAACUAGACCCCCGCCACAGCAGCCUCUGAAGUUGGACAGCAAAACCAUUGCUUCACUACCCAUCCAACAGAGGAUUGAGCAUCA
# B3: chr1:13115521:13116400:-|CDS|ENSG00000275774|control|control|control (ssRNA)
# RNA: GGGAGUUCUACAGUCCGACGAUCGAACAGAGCAAACAAGAGGUAGAGGUGAAAAAUGCUAAGUCAGAAGAGGAGCAGAGCAGUAGCUCCAUGAAGAAAGAUGAGACUCAUGUAAAGAUGGAGUCUGAGGGGGGUGCAGAAGACCAACAGAGGAUUGAGCAUCA
# B4: ENSG00000070961:be:win_5251|3pUTR|ENSG00000070961|bound_else_gene|NA|bound_elsewhere_windowed (ssRNA)
# RNA: GGGAGUUCUACAGUCCGACGAUCUGGAUUCUUUAGCUCUCUUUUUCUUUCCUUCAUCUACCUUCUUCUCUUUUUUGCCUCUGUCUUUACCCUUUAGAAACUGGCAUGUGUUAGGGCCCAGAUUUCACCAGAUACACAAUCCUCCAACAGAGGAUUGAGCAUCA
# B5: ENSG00000198589:be:win_6101|CDS|ENSG00000198589|bound_else_gene|NA|bound_elsewhere_windowed (ssRNA)
# RNA: GGGAGUUCUACAGUCCGACGAUCUAGGAAAUCAGAACUCAGAAAACGAGAUCCUCCUGGAAGGCGAUGAUGAUACUCUGUCAUCCGUGGAUGAGAAAGAUUUAGAGAAUCUUGCCGGUCCUGUUAGCCUGAGCACACCAGCUCCAACAGAGGAUUGAGCAUCA
# B6: ENSG00000227500:stop:overlap|stop_codon|ENSG00000227500|stop_codon|NA|stop_codon (ssRNA)
# RNA: GGGAGUUCUACAGUCCGACGAUCGCAACAGCCUGCCCGAGUACCCCACUGUGCCCAGCUACCCGGGCAGUGGCCAGUGGCCUUAGAGGGAGCCUGCCCUGCCCCCACCGCCCACCACCUCCUCCCCUUCAUUCCUGCUGCUACCAACAGAGGAUUGAGCAUCA
# B7: chr2:216672374:216672548:-|3pUTR|ENSG00000115461|msi1|total|mutant (ssRNA)
# RNA: GGGAGUUCUACAGUCCGACGAUCUUUUUCUUUUUUUUUUUGAAGACAGCAAUAACCACAGUACAUAUUACUGCCGUUCUCUACCGUUUUACAUACAUUCAUACCAUAACUCUGUUCUCUCCUCUUUUUUGUUUUCAACUUUAACAACAGAGGAUUGAGCAUCA
# B8: chr19:57593639:57593745:+|3pUTR|ENSG00000171649|unk|total|mutant (ssRNA)
# RNA: GGGAGUUCUACAGUCCGACGAUCUGAACCUUCUUAUUUCUCUACAUUCUUGCCAUACUUGGUAUGGUCCGUCUUUUUAAUUUCCGUUGUUUUAACCGCUGUAUAACCGCAUCUGUCUGUGAUUUUAUUGCAUUUUUCUGGUAUCAACAGAGGAUUGAGCAUCA
# B9: chr2:216672374:216672548:-|3pUTR|ENSG00000115461|msi1|FALSE|unique (ssRNA)
# RNA: B7 RNA with C73U, C74A, C83U, C84A
# B10: chr2:171983412:171983537:+|3pUTR|ENSG00000128708|unk|FALSE|unique (ssRNA)
# RNA: GGGAGUUCUACAGUCCGACGAUCUGAUGACUUUAAUUUUAAAAUCUUGUGACAUUUUGCUUAUACUAAAAGUUAUCUAUCUUUAGUUGAAUAUUUUCUUUUGGAGAGAUUGUAUAUUUUAAAAUACUGUUUAGAGUUUAUGAGCAACAGAGGAUUGAGCAUCA
# B11: chr20:3963869:3963970:-|CDS|ENSG00000101236|unk|total|mutant (ssRNA)
# RNA: GGGAGUUCUACAGUCCGACGAUCAAUCUGCCUCUCAACAUAUAUAUUGUGGUUUUUGGUACUGCUAUAUUUGUCUUCAUCCUCCGUUUACUCUUCUGUUGCUACUUGAUCCGGUAACCAAUUUUCAUUCUAUGUUACUUCAAACAACAGAGGAUUGAGCAUCA
# B12: chr19:57593639:57593745:+|3pUTR|ENSG00000171649|unk|FALSE|unique (ssRNA)
# RNA: B8 RNA with C68U, C69A, C83U, C84A, C95U, C96A, C106U, C107A
# B13: chr8:73046310:73046411:+|3pUTR|ENSG00000147601|msi1|FALSE|unique (ssRNA)
# RNA: GGGAGUUCUACAGUCCGACGAUCUUGUAUUCUUUAAGAACCUUAUUUUGAUAAAAUGUAAAUUUGUUGAACCCUGCCACAUUUAGUAUCCCCACCCCCAAAUCCUGUUCCAAUGAAAAAAUUAAAACCUGAUACGAAAAAAAACAACAGAGGAUUGAGCAUCA
# B14: chr2:96301550:96301651:-|CDS|ENSG00000144028|msi1|FALSE|unique (ssRNA)
# RNA: GGGAGUUCUACAGUCCGACGAUCAAGGCGAAAGGAGAUUGACCUGCUGCUGGGUCAAACAGAUGAUACCAGAUACCAUGUGCUAGUGAACCUGGGCAAAAAGAUCACAGACUAUGGUGGAGAUAAGGAAAUCCAAAAUAUGGGCAACAGAGGAUUGAGCAUCA
# B15: chr7:76302746:76302847:+|CDS|ENSG00000106211|unk|total|mutant (ssRNA)
# RNA: GGGAGUUCUACAGUCCGACGAUCGUCCCCUUCUCGCUCCUGCGGGGCCCCAGCUGGGACCCCUUCCGCGACUGGUACCCGCACCGCCGCCUCUUCGACCAGGCCUUCGGGCUGCCCCGGCUGCCGGAGGAGUGGUCGCAGUGGCAACAGAGGAUUGAGCAUCA
# B16: chr7:56101660:56101848:-|3pUTR|ENSG00000106153|msi1|total|mutant (ssRNA)
# RNA: GGGAGUUCUACAGUCCGACGAUCUGGAGAGAUGGAAAAUCAGCUCUCAUAACUAAGUUAAUUCCGUAUAAAAACCGAAUUGACCGUGAGGGUAUAAAGUGUAACCAUCAGUUAAACCUCUCCUGUCAUUCCUGGCUUCCUUGCCAACAGAGGAUUGAGCAUCA
# B17: chr11:2928445:2928542:-|3pUTR|ENSG00000181649|msi1_unk|FALSE|overlapping (ssRNA)
# RNA: GGGAGUUCUACAGUCCGACGAUCAUUGGACUAUCUAAUAUCUAUGUAUUUAUUUCGCUGGUUCUUUGUAGUCACAUAUUUUAUAGUCUUAAUAUCUUGUUUUUGCAUCACUGUGCCCAUUGCAAAUAAAUCACUUGGCCAGUUCAACAGAGGAUUGAGCAUCA
# B18: ENSG00000070961:be:win_1401|CDS|ENSG00000070961|bound_else_gene|NA|bound_elsewhere_windowed (ssRNA)
# RNA: GGGAGUUCUACAGUCCGACGAUCAAAUGCUACAGCUAUUUGUUCAGAUAAAACAGGAACUUUGACAAUGAACAGAAUGACAGUCGUUCAAGCUUACAUAAAUGAAAAACAUUAUAAAAAGGUUCCUGAACCAGAAGCUAUUCCCAACAGAGGAUUGAGCAUCA
# B19: chr1:52238154:52238269:+|CDS|ENSG00000157077|unk|total|mutant (ssRNA)
# RNA: GGGAGUUCUACAGUCCGACGAUCUCUGACCGUCCCGCCAGUGUCUGUUCCCCUUCACAAUUAAAGGAUGACGGAAGUACCGGCCGAGACCCCUCCAUGUCUGCGAUUACAAGUUUAACGGUUGAUUCAGUAAUCUCAUCCCAGCAACAGAGGAUUGAGCAUCA
# B20: chr2:88557131:88557241:-|3pUTR|ENSG00000172071|msi1|total|mutant (ssRNA)
# RNA: GGGAGUUCUACAGUCCGACGAUCGAGGACAAGCCGCACAAACUGUAUAACGGUUUAUGUCCGCCGUUUUACCGUCCUAUUUGCCGCAUUCAACCGCUUUAUUCCUCCGAUGGUUCCCGGGUGGGUUUACAGCUUUUUGUACUUCAACAGAGGAUUGAGCAUCA
# B21: chr8:65707876:65707977:+|CDS|ENSG00000066855|unk|FALSE|unique (ssRNA)
# RNA: GGGAGUUCUACAGUCCGACGAUCCCUGCUGCCCUCAUAGCAGAGGCUCUGAAAAAGAAAUUUGCUUAUCGGUAUCGAAGUGAUAGCCAAGAUGAAGUUGAAAAAGGAAUUCCAAAGUCUGAAUCAGAGGCCACCUCAGAGAGACAACAGAGGAUUGAGCAUCA
# B22: ENSG00000107863:be:win_3701|CDS|ENSG00000107863|bound_else_gene|NA|bound_elsewhere_windowed (ssRNA)
# RNA: GGGAGUUCUACAGUCCGACGAUCUCUUCACAAAUGAUAAAUAUGCUGAUUUUAUUGAAGCCAAUCGUAAAGAAGAUCCUCUAGAUCGUCUGAAAACAUUAAAAAGACUAAUUCACGAUUUGCCUGAACAUCAUUAUGAAACACCAACAGAGGAUUGAGCAUCA
# B23: ENSG00000066933:stop:overlap|stop_codon|ENSG00000066933|stop_codon|NA|stop_codon (ssRNA)
# RNA: GGGAGUUCUACAGUCCGACGAUCAUAGCUCAGAGAAUUUGAAUAUGGAGUCUGAAUAUGCUAUCUCUGAGAAAUCAGAAGCUUAGCCCUUAGCUCCCUGAAGACAGCUGGCAAGUCUGAACCUUCCAGCAAGUUGCGAAAGCACAACAGAGGAUUGAGCAUCA
# B24: chr10:30820206:30820444:-|three_prime_utr|ENSG00000183621|control|control|control (ssRNA)
# RNA: GGGAGUUCUACAGUCCGACGAUCCUUAUCUAAUCUCCAAAUGAAGAAUGGGCCCAUCUGACAUAUCCUAUGAGCACAAAGCUUAGGGGACUCUUCACCGAAACCUAGACAAAUAUUUGAAUGCAUUUUUUUUUUUUUUUUUUGCAACAGAGGAUUGAGCAUCA
# B25: ENSG00000112365:stop:overlap|stop_codon|ENSG00000112365|stop_codon|NA|stop_codon (ssRNA)
# RNA: GGGAGUUCUACAGUCCGACGAUCUCUACACACUGGCAAGAAGCCUUUCUCCUGCCCUGAGUGUAACUUACAGUUUGCUCGCUUAGACAACUUGAAGGCUCACUUGAAAAUUCAUAGCAAGGAGAAGCAUGCUUCAGAUGCCAGCAACAGAGGAUUGAGCAUCA
# B26: chr5:43486917:43487111:-|CDS|ENSG00000172244|control|control|control (ssRNA)
# RNA: GGGAGUUCUACAGUCCGACGAUCUUAUAAACCAGGAUCUUCAGAAACCUUGCUAGGAGAAGUUAAUGAAAAUAGAGUAUCAAUAGCAUUGAAAAAAACCUCUGAAAUCCUUCACGAUAUUGACUGUCUUCUAUCAAACUCUAACAACAGAGGAUUGAGCAUCA
# Biological target: T1, UNK ZnF1-6 (called full-length)
# Test: nsRBNS (natural sequence RNA bind-n-seq); RBNS binding buffer (assumed for nsRBNS): 25 mM Tris pH 7.5, 150 mM KCl, 3 mM MgCl2, 0.01% Triton X-100, 500 ug/ml BSA, 20 U/ml SUPERase-In, 4 C; UNK is unkempt and MSI1 is Musashi-1; names of the RNAs are library labels; protein concentration not given here; high values mean tight binding
row,Binder,binding signal [enrichment R]
1,B1,0.43
2,B2,0.618
3,B3,0.882
4,B4,1.45
5,B5,0.619
6,B6,0.868
7,B7,1.89
8,B8,1.21
9,B9,12.2
10,B10,4.24
11,B11,0.575
12,B12,122
13,B13,2.26
14,B14,0.578
15,B15,2.16
16,B16,0.253
17,B17,5.74
18,B18,0.274
19,B19,0.482
20,B20,0.471
21,B21,0.424
22,B22,0.382
23,B23,15.4
24,B24,27.7
25,B25,0.948
26,B26,0.69
